The record followed here is PubChem BioAssay (NCI).

Holding throughout (assay): NCI-60 one-dose screen, 48 h (100 = growth as untreated, 0 = no growth, -100 = all killed)
One experiment has as its system HCT-15 colon. The settings on record: 10 µM unless noted.
The subject of the next experiment is HT29 colon. Particulars: 10 µM unless noted.
The next experiment has as its system SNB-75 CNS. The settings on record: 10 µM unless noted.
For another experiment, the system named is SNB-19 CNS. Particulars: 10 µM unless noted.
The test system of the next experiment is U251 CNS. Particulars: 10 µM unless noted.
A further experiment has as its system PC-3 prostate. The settings on record: 10 µM unless noted.
For another experiment, the system named is SK-MEL-5 melanoma. The settings on record: 10 µM unless noted.
The next experiment deals with UACC-62 melanoma. The settings on record: 10 µM unless noted.
For another experiment, the system named is LOX IMVI melanoma. Particulars: 10 µM.
Another experiment relates to SK-MEL-28 melanoma. Particulars: 10 µM unless noted.
Another experiment concerns SK-MEL-2 melanoma. Particulars: 10 µM unless noted.
The subject of the next experiment is EKVX NSCLC. Particulars: 10 µM unless noted.
The next experiment has as its system SN12C renal. Particulars: 10 µM unless noted.
The next experiment has as its system UO-31 renal. Particulars: 10 µM unless noted.
In the next experiment the test system is TK-10 renal. Particulars: 10 µM unless noted.
For a further experiment, the system named is ACHN renal. The settings on record: 10 µM unless noted.
Another experiment has as its system CAKI-1 renal. Particulars: 10 µM unless noted.
The test system of the next experiment is MOLT-4 leukemia. The settings on record: 10 µM unless noted.
The next experiment deals with A498 renal. Particulars: 10 µM unless noted.
The subject of the next experiment is CCRF-CEM leukemia. Particulars: 10 µM unless noted.

Structures are written as SMILES. About 83,000 compounds went through this panel and 20% of them were active in at least one assay; those are over-represented in the sample as a whole.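 Activity criterion: percent growth below 10, measured after cells in 96-well plates were exposed to a single compound concentration for 48 hours.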 A number with no mark means an inactive call. Activity calls are given as the source filed them.

Take `CCNCC(C)(C)O`: the growth with HCT-15 colon is 104%; in the experiment on HT29 colon, 109%; in the experiment with SNB-75 CNS, 79.4%; with SNB-19 CNS it was 102%; with U251 CNS, 104%; in the experiment with PC-3 prostate it was 91.5%. The growth with SK-MEL-5 melanoma is 97.3%; in the experiment with UACC-62 melanoma, 102%; in the experiment with LOX IMVI melanoma, 101%; in the experiment on SK-MEL-28 melanoma, 101%; in the experiment with SK-MEL-2 melanoma, 107%; in the experiment with EKVX NSCLC, 99.6%. Further, the growth is 101% in the experiment with SN12C renal; 83.6% with UO-31 renal; 108% with TK-10 renal; 110% in the experiment on ACHN renal; 99.1% in the experiment on CAKI-1 renal; 99.2% in the experiment on MOLT-4 leukemia.
Consider `CC(=O)OCC1OC(n2cnc3c(=S)nc(N)[nH]c32)C(OC(C)=O)C1OC(C)=O` (stereo unspecified), for which the growth with HCT-15 colon was 79.3%; in the experiment with HT29 colon it was 74.6%; in the experiment on SNB-75 CNS, 56%; in the experiment with SNB-19 CNS, 99.9%; in the experiment with U251 CNS, 93.1%; with PC-3 prostate, 104%. In addition, the growth in the experiment on SK-MEL-5 melanoma was 99.4%; with UACC-62 melanoma it was 65.2%; in the experiment with LOX IMVI melanoma, 19.7%; with SK-MEL-28 melanoma, 114%; in the experiment on SK-MEL-2 melanoma, 95.2%; in the experiment on EKVX NSCLC, 83.9%. Further, the growth in the experiment with SN12C renal was 97.4%; in the experiment with UO-31 renal, 72.6%; in the experiment with TK-10 renal it was 82.4%; in the experiment with ACHN renal, 72.1%; with A498 renal, 105%; in the experiment with MOLT-4 leukemia, 2.42% (active).
Take `CCN(C(=O)Nc1ccccc1Cl)c1ccccc1`: the growth was 94.1% with HCT-15 colon; 101% with HT29 colon; 117% with SNB-75 CNS; 103% with SNB-19 CNS; 96.8% with U251 CNS; 94.6% in the experiment on PC-3 prostate. In addition, the growth in the experiment on SK-MEL-5 melanoma is 101%; with UACC-62 melanoma, 104%; with LOX IMVI melanoma it was 96.5%; with SK-MEL-28 melanoma it was 113%; in the experiment with SK-MEL-2 melanoma, 114%; in the experiment on EKVX NSCLC, 111%. For the same compound, the growth is 113% with SN12C renal; 91.4% in the experiment with UO-31 renal; 121% in the experiment with TK-10 renal; 96.2% in the experiment on ACHN renal; 102% in the experiment on A498 renal; 110% in the experiment on CCRF-CEM leukemia.
Consider `O=C(OCC1CCCO1)c1ccc([N+](=O)[O-])cc1` (stereo unspecified), for which the growth in the experiment on HCT-15 colon is 104%; in the experiment on HT29 colon, 108%; with SNB-75 CNS, 85.8%; in the experiment with SNB-19 CNS, 102%; in the experiment on U251 CNS it was 91.7%; in the experiment on PC-3 prostate, 88.4%. Besides, the growth is 104% with SK-MEL-5 melanoma; 99.8% in the experiment on UACC-62 melanoma; 104% in the experiment on LOX IMVI melanoma; 108% in the experiment on SK-MEL-28 melanoma; 103% in the experiment on SK-MEL-2 melanoma; 106% in the experiment on EKVX NSCLC. Besides, the growth in the experiment on SN12C renal was 95.3%; with UO-31 renal, 86.9%; with TK-10 renal, 99.4%; in the experiment with ACHN renal, 104%; in the experiment with A498 renal, 82.2%; with CCRF-CEM leukemia, 94.2%. Moreover, the growth with MOLT-4 leukemia is 101%.
Consider `Nc1nnc2cc(F)ccc2n1`, for which the growth with HCT-15 colon is 99.4%; in the experiment with HT29 colon, 111%; in the experiment on SNB-75 CNS, 75.1%; with SNB-19 CNS, 99.2%; in the experiment with U251 CNS it was 110%; with PC-3 prostate, 96.6%. The growth in the experiment on SK-MEL-5 melanoma was 114%; in the experiment with UACC-62 melanoma it was 105%; in the experiment on LOX IMVI melanoma, 96.3%; with SK-MEL-28 melanoma, 108%; in the experiment with SK-MEL-2 melanoma it was 112%; with EKVX NSCLC it was 96.9%. Further, the growth in the experiment with SN12C renal is 89.1%; in the experiment with UO-31 renal, 85%; in the experiment with TK-10 renal, 126%; in the experiment on ACHN renal, 99.4%; in the experiment on A498 renal it was 105%; with CCRF-CEM leukemia, 107%. In addition, in the experiment on MOLT-4 leukemia, the growth is 102%.
In the case of `CCOC(=O)c1c[nH][nH]c1=O`, the growth in the experiment with HCT-15 colon is 103%; in the experiment with HT29 colon, 105%; in the experiment on SNB-75 CNS, 118%; in the experiment on SNB-19 CNS, 99.1%; in the experiment with U251 CNS, 103%; with PC-3 prostate it was 108%. Further, the growth with SK-MEL-5 melanoma was 105%; in the experiment with UACC-62 melanoma, 96.2%; in the experiment with LOX IMVI melanoma, 97.8%; in the experiment on SK-MEL-28 melanoma, 127%; with SK-MEL-2 melanoma it was 94.1%; in the experiment on EKVX NSCLC it was 116%. For the same compound, the growth with SN12C renal is 104%; in the experiment on UO-31 renal, 93.7%; with TK-10 renal it was 111%; in the experiment on ACHN renal it was 106%; in the experiment on A498 renal it was 98.5%; with CCRF-CEM leukemia, 107%. The growth in the experiment with MOLT-4 leukemia was 106%.
For `OCC(O)COc1ccc(Cl)cc1Cl` (stereo unspecified), the growth in the experiment with HCT-15 colon is 105%; in the experiment with HT29 colon, 93.9%; with SNB-75 CNS it was 85.8%; in the experiment with SNB-19 CNS, 93.3%; with U251 CNS it was 89.3%; with PC-3 prostate, 97.3%. Also, the growth was 109% with SK-MEL-5 melanoma; 96.6% with UACC-62 melanoma; 111% in the experiment with LOX IMVI melanoma; 96.5% with SK-MEL-28 melanoma; 97.4% with SK-MEL-2 melanoma; 96.5% with EKVX NSCLC. In addition, the growth in the experiment on SN12C renal was 95%; in the experiment with UO-31 renal it was 89.4%; with TK-10 renal, 101%; in the experiment on ACHN renal, 93.2%; in the experiment with A498 renal, 99%; with CCRF-CEM leukemia it was 119%. Also, the growth in the experiment on MOLT-4 leukemia is 99.2%.
Take `CCOC(=O)C(=O)CC(=O)c1ccccc1`: the growth with HCT-15 colon is 102%; in the experiment on HT29 colon it was 103%; with SNB-75 CNS, 91.7%; in the experiment on SNB-19 CNS it was 100%; in the experiment on U251 CNS it was 93.3%; in the experiment on PC-3 prostate, 89.4%. The growth in the experiment with SK-MEL-5 melanoma is 95%; in the experiment with UACC-62 melanoma it was 93.3%; in the experiment on LOX IMVI melanoma, 98.6%; with SK-MEL-28 melanoma, 106%; with SK-MEL-2 melanoma, 96.9%; in the experiment on EKVX NSCLC, 97.4%. In addition, the growth with SN12C renal was 100%; in the experiment on UO-31 renal it was 85.3%; with TK-10 renal it was 113%; in the experiment on ACHN renal, 94.8%; with CCRF-CEM leukemia, 114%; in the experiment with MOLT-4 leukemia it was 104%.
With `Nc1ncc([N+](=O)[O-])cn1`, the growth is 108% in the experiment on HCT-15 colon; 81.2% in the experiment with HT29 colon; 99.1% in the experiment with SNB-75 CNS; 95.6% in the experiment with SNB-19 CNS; 96.2% in the experiment with U251 CNS; 88.7% with PC-3 prostate. For the same compound, the growth in the experiment with SK-MEL-5 melanoma was 94.6%; in the experiment on UACC-62 melanoma, 98.9%; in the experiment with LOX IMVI melanoma, 99.7%; with SK-MEL-28 melanoma, 103%; with SK-MEL-2 melanoma, 93.1%; in the experiment on EKVX NSCLC, 105%. Also, the growth in the experiment on SN12C renal is 101%; in the experiment with UO-31 renal, 90%; in the experiment on TK-10 renal, 94.5%; with ACHN renal it was 109%; in the experiment on A498 renal it was 87.8%; with MOLT-4 leukemia, 105%.
